Assay results as given in paper PMC4336329 (PLoS ONE, 2015).
Hit rate of the full screen: of about 310,000 compounds, about 14,000 (4.5%) showed an effect of 50% or more. Effects have a minus sign here. The list comes from a sample in which strong results are over-represented; it also holds similar structures and randomly drawn compounds.

biological target: human ether-à-go-go-related gene (hERG) potassium channel (human, UniProt Q12809); assay: primary screen, population patch clamp on CHO cells stably expressing hERG; higher = less effect of the substance
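Note: peak tail current of the secondary pulse compared with the same well before compound.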

human ether-à-go-go-related gene (hERG) potassium channel, sequence (Q12809 whole entry, looked up): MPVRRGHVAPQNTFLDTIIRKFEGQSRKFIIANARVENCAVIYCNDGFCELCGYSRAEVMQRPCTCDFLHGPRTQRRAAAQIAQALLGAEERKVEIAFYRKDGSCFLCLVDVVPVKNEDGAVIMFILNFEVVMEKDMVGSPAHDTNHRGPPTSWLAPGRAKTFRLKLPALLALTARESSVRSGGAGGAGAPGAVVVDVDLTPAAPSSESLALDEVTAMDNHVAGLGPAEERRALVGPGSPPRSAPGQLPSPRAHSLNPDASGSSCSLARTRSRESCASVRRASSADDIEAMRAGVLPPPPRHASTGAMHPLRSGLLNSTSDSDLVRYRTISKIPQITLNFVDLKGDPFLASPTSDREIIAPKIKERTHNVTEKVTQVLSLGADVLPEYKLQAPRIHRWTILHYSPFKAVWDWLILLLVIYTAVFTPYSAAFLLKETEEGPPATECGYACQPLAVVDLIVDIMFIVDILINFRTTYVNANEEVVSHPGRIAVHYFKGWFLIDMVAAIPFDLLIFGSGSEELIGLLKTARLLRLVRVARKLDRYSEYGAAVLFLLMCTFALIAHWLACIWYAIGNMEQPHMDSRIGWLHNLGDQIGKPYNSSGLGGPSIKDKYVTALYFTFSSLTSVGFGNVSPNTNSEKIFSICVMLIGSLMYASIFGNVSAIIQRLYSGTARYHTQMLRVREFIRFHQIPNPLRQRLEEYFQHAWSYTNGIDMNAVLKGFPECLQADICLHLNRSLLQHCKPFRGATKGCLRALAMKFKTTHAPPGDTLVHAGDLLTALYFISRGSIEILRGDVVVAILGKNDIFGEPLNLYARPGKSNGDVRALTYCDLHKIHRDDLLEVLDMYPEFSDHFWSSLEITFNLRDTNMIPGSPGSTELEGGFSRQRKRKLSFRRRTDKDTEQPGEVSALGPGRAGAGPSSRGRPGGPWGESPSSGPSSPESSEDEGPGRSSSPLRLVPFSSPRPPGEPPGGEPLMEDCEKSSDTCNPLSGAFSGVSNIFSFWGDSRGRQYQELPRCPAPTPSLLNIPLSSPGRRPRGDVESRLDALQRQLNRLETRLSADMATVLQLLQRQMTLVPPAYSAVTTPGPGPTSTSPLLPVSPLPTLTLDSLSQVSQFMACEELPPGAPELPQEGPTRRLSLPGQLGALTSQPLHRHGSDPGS

Structure (SMILES)	hERG current change (%, negative = inhibition) at 10uM
Cc1ccc(C(=O)Nc2cccnc2N2CCN(C)CC2)cc1	-5.47%
O=[N+]([O-])c1cccc(C2N3CCCN23)c1 (stereo not shown)	12.3%
CCCCn1nnnc1SCC(=O)Nc1ccc(C)cc1	2.26%
C=CCc1cc(Cl)ccc1OCCOCCNC(C)(C)C.O=C(O)C(=O)O	-49.5%
O=C(O)Cn1c(SCCOc2ccccc2)nc2ccccc21	0.876%
O=C1c2ccccc2C(=O)N1CCCCN(C(=O)c1cccc([N+](=O)[O-])c1)c1ccc(Cl)cc1	-7.96%
COc1ccc(S(=O)(=O)N2CCCC(C(F)(F)F)C2)cc1 (stereo not shown)	10.2%
CCOC(=O)C1(CCOc2ccccc2)CCN(Cc2ccc(OC)c(O)c2)CC1	-82.2%
O=C(N/C(=C\c1ccccc1)C(=O)N1CCCCC1)c1ccc(Br)o1	15.8%
CCCCN(Cc1cccs1)S(=O)(=O)c1ccc(-c2ccc(=O)[nH]n2)s1	-3.4%
Cc1nc(SCc2c(Cl)cccc2Cl)nc(OC(=O)N(C)C)c1C	-4.32%
Cc1ccc(NC(=O)N2CCCc3ccccc32)cc1C	-29.2%
Cc1ccc(S(=O)(=O)N/N=c2\oc3ccccc3cc2C(=O)Nc2cccc(C)c2)cc1	-68.1%
CC(=O)N1CCC(N(CCN2CCOCC2)C(=S)Nc2c(C)cccc2C)CC1	8.51%
COc1ccc(C2c3[nH]c4ccccc4c3C[C@H]3C(=O)N(c4ccccc4C(=O)N4CCC[C@H]4C(=O)O)C(=O)N23)cc1 (stereo partly shown)	3.11%
CCNc1nc2c(c(=O)n(C)c(=O)n2C)n1Cc1ccc(Cl)cc1	-7.07%
Cc1ccc(NC(=O)CSc2nnc(C)n2-c2ccccc2)cc1	-3.7%
Cn1c(CNC(=O)c2ccco2)nnc1SCC(=O)c1ccccc1	10.6%
CCOc1ccc(OCc2cccc(C(=O)N(CC)CC)c2)cc1	-67.6%
COc1ccc(CCNC(=O)C(=O)NCC2CCCN2S(=O)(=O)c2cccs2)cc1 (stereo not shown)	-32.9%
COc1ccc(C2c3ccc4ccccc4c3Oc3ncn(CCCO)c(=N)c32)cc1 (stereo not shown)	-71.6%
CCCn1c2ccccc2c2cnn(CC(=O)N(CC)CC)c(=O)c21	-2.37%
O=C(NCC1(N2CCCCC2)CCCCC1)c1ccc(NS(=O)(=O)c2ccccc2)cc1	-44.1%
O=C(c1ccc(N2CCN(C(=O)c3ccccc3)CC2)cc1)c1cccc(F)c1	-74.5%
CN(C)CCCNC(=O)c1cc2sc3ccccc3c2s1.Cl	-64.7%

Structure (SMILES)	hERG current change (%, negative = inhibition) at 10uM
CCOc1ccccc1C(=O)OCC(=O)NCCNC(=O)COC(=O)c1ccccc1OCC	5.95%
Cl.N[C@@H]1C[C@H]1c1ccccc1	14%
C[n+]1ccccc1/C=N/O.[Cl-]	17.3%
CCN1CCN(CCCNC(=O)c2ccc3c(c2)N(Cc2ccccc2)CCS3)CC1	-39.3%
CCOC(=O)C1CCCN(CC(O)COC(c2ccccc2)c2ccccc2)C1 (stereo not shown)	-79.7%
CSCc1ccc(C(=O)NC(C)c2ccc(-n3ccnc3)cc2)cc1 (stereo not shown)	-56%
CCOCCn1c(CN2CCN(c3cccc(Cl)c3)CC2)nc2c1c(=O)n(C)c(=O)n2C	-55%
COc1cccc(NC(=O)Nc2cc(C(=O)O)ccc2N2CC3CC(C2)c2cccc(=O)n2C3)c1 (stereo not shown)	8.25%
CCC(C)Sc1cccc(-c2nc3cc(C)ccn3c2NCc2ccccc2)c1.O=C(O)C(F)(F)F (stereo not shown)	4.02%
c1cncc(CSc2nnc3ccc(-c4ccncc4)nn23)c1	-26.7%
O=C(CN1CCC(N2CCCCC2)CC1)N1CCCc2ccccc21.O=C(O)C(=O)O	20.7%
CCOC(=O)C1CCN(C(=O)c2sc3nc(C)nc(N4CCC(C)CC4)c3c2C)CC1	-52.7%
O=S1(=O)N=C(N/N=C/c2ccco2)c2ccccc21	13.1%
CCOC(=O)c1ccc(NC(=S)NC(=O)COc2ccccc2)cc1	11%
Cc1cc2nccc(-c3ccccn3)n2n1	28.3%
Cc1cc(C(=O)Nc2ncn[nH]2)ccc1[N+](=O)[O-]	26.3%
Cc1cc(C)c2cc(CN(CCO)C(=O)NC3CCCCC3)c(=O)[nH]c2c1	-3.62%
CCn1c(CNC(=O)COc2ccc(C(C)C)cc2)nnc1SCC(=O)Nc1cc(F)ccc1C	-65.7%
O=[N+]([O-])c1cccc(CSc2nc3ccccc3[nH]2)c1	-15.6%
CC1CCN(C(=O)c2cc3c(=O)n4ccccc4nc3s2)CC1	18.7%
CN(C)c1nc(Oc2ccc(=O)n(-c3ccccc3)n2)nc(N2CCOCC2)n1	9.19%
Cc1cccc(OCC(=O)Nc2nnc(-c3ccco3)s2)c1	-1.94%
Cc1cc(C)cc(NC(=O)CN2CCc3ccccc3C2)c1	-10.2%
CCCC(=O)n1nc(-c2cccnc2)nc1N	-27.1%
CCCOC(=O)CCCCCCCCC(O)CN1CCCCC1.Cl (stereo not shown)	-30%

Structure (SMILES)	hERG current change (%, negative = inhibition) at 10uM
CC(C)=CCN1CCN(Cc2cc(CC(C)C)n[nH]2)CC1CCO (stereo not shown)	-9.57%
CCCCOc1cccc(C(=O)Nc2ccc(NC(=O)c3ccco3)cc2)c1	8.63%
Cc1nc2ccc(NC(=O)c3ccc(Cl)c(S(=O)(=O)N(C)c4ccccc4)c3)cc2s1	10.3%
COCCn1c(SC(C)C(=O)NCC2CCCO2)nc2sc3c(c2c1=O)CCC3 (stereo not shown)	-8.18%
CCOC(=O)c1ccc(N2C(=O)C3CC=C(C)CC3C2=O)cc1 (stereo not shown)	7.74%
CC(=O)Nc1ccc(S(=O)(=O)N2CCCN(S(=O)(=O)c3ccc(C)cc3)CC2)cc1	-72.8%
CS(=O)(=O)N(CC(=O)Nc1ccccc1C(=O)N1CCCC1)c1cccc([N+](=O)[O-])c1	-13.2%
COc1ccccc1OCCNC(=O)c1cc([N+](=O)[O-])cc([N+](=O)[O-])c1	12.2%
CN(C)CCN(C(=O)c1ccc2ccccc2c1)c1nc2c(F)cccc2s1.Cl	-10.2%
COc1cc(CNCCN2CCOCC2)ccc1OCc1ccc(Cl)cc1Cl.Cl	-69.7%
CC1CC(C)CN(C(=O)COC(=O)c2ccc3c(c2)C(=O)N(Cc2ccco2)C3=O)C1 (stereo not shown)	-68.7%
O=C(c1ccc(Cl)cc1)N(Cc1cccs1)C1CCS(=O)(=O)C1 (stereo not shown)	-24.4%
CCCn1nnnc1NCc1ccc(OC)cc1	15.3%
COc1ccc(S(=O)(=O)Cc2ccc(C(=O)N3CCN(c4ncccn4)CC3)o2)cc1	-16.8%
O=C(Nc1cc([N+](=O)[O-])ccc1N1CCCC1)c1ccco1	-34.5%
Cn1c(SCc2ccc([N+](=O)[O-])cc2)nc2c(c1=O)SCC2	-67.5%
O=C1CN(C(=O)CCN2CCOCC2)C(c2ccccc2)c2cc(Br)ccc2N1 (stereo not shown)	-60.5%
CCC(=O)c1ccc(OCC(O)Cn2nc(C)cc2C)cc1 (stereo not shown)	-7.44%
O=C(Cn1cc(SCc2ccc(Cl)cc2)c2ccccc21)N1CCOCC1	-53.3%
O=C(CN1CCN(C(=O)COc2cccc(F)c2)CC1)Nc1ccc(Cl)c(C(F)(F)F)c1	-60.6%
O=C1N/C(=N\N=C\c2cccs2)SC1Cc1ccc(Cl)cc1 (stereo not shown)	-8.96%
CN(C)S(=O)(=O)N1CCN(c2ccccc2)CC1	-1.78%
CCN(CC)CCNC(=O)c1cn(CC)c2cc(N3CCN(C(=O)c4ccco4)CC3)c(F)cc2c1=O.Cl	0.131%
Cc1oncc1C(=O)NC(C)C	-3.53%
COC(=O)c1c(-c2c(Cl)cccc2Cl)noc1C(=O)NNC(=O)N(C)C	4.36%

Structure (SMILES)	hERG current change (%, negative = inhibition) at 10uM
S=C(NCCCN1CCOCC1)N1CCN(c2cccc(Cl)c2)CC1	-40.2%
CCNC(=S)N1CCC(c2nc3ccccc3s2)CC1	-25.7%
CCc1ccc(OCC(=O)O/N=C(\N)c2ccncc2)c(Br)c1	10.2%
CCOC(=O)C1CCCN(Cc2ccc3c(c2)OCO3)C1 (stereo not shown)	-9.12%
Cc1ccc2nc(SCc3nc4c(cnn4-c4ccccc4)c(=O)[nH]3)[nH]c2c1	15.3%
O=C(NCCc1ccccc1)c1ccc(Cl)cc1[N+](=O)[O-]	-0.169%
Cc1ccc(/C=C2\OC(=O)c3ccccc32)cc1	14.9%
Cc1ccc2[nH]c(=O)c(CN(CCCN3CCOCC3)C(=O)Nc3cccc(Cl)c3)cc2c1	-32.4%
C=CCSc1nnc2nc3c(nn12)c1cc(C)ccc1n3CC=C	-55.1%
C/C(=N\NC(=S)Nc1cc(S(=O)(=O)N2CCOCC2)ccc1Cl)c1ccc(N2CCOCC2)cc1	6.22%
CCC(=O)Nc1cccc(-c2nc3ccc(C)cc3o2)c1	-13.4%
CN(CC(=O)Nc1ccc2c(c1)OCO2)S(=O)(=O)c1cccs1	-26.9%
O=C(CSc1nnc(-c2cccnc2)n1Cc1ccco1)N1c2ccccc2Sc2ccccc21	-33.7%
COc1ccc(C)c2sc(N(CCCN(C)C)C(=O)CS(=O)(=O)c3ccc(F)cc3)nc12.Cl	-60.3%
Cc1cc(C)nc(/N=C(\N)Nc2ccc(OCCC(C)C)cc2)n1	-71.8%
c1ccc2c(c1)[nH]c1c(N3CCCC3)ncnc12	-15.2%
Cc1ccc2nccc(C(=O)N3CCCC(N4CCN(c5ccc(F)cc5)CC4)C3)c2c1 (stereo not shown)	-48.5%
CCC(=O)NC(=S)Nc1ccc(-c2nc3ccccc3s2)cc1	-2.92%
CC(CC(=O)Nc1ccc(F)cc1F)S(=O)(=O)c1ccc2c(c1)NC(=O)CO2 (stereo not shown)	-9%
COc1cc(C(=O)Nc2ccc(-c3nnc(-c4ccco4)o3)cc2)cc(OC)c1OC	-3.23%
CN(C)CCn1c2c(c(SCC(=O)Nc3nccs3)nc1=O)CCCC2	-30%
CCc1ccc2[nH]c(=O)c(C(c3nnnn3Cc3ccc(OC)cc3)N3CCOCC3)cc2c1 (stereo not shown)	-19.1%
O=C(CN1C(=O)c2ccccc2C1=O)NN1C(=O)c2ccccc2C1=O	1.18%
COCCCn1c(=O)c2sccc2n2c(CCCC(=O)NCc3cccc(OC)c3)nnc12	-6.59%
CC(OC(=O)CSc1ccc([N+](=O)[O-])cc1)C(=O)NC1CC1 (stereo not shown)	-14.7%
